Source: PubChem BioAssay
Only some compounds are listed: those with a hit (about 4.6% of all), similar ones and a draw of the others.
AHR act – activates the human aryl hydrocarbon receptor. P35869. AHR-responsive luciferase reporter cells, luminescence. activation, % at 5 µM. 2.5% of 320,000 active; in the data active = activation above about 47%;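 note: 0% = vehicle wells and 100% = reference agonist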
Target sequence (P35869 whole entry, looked up): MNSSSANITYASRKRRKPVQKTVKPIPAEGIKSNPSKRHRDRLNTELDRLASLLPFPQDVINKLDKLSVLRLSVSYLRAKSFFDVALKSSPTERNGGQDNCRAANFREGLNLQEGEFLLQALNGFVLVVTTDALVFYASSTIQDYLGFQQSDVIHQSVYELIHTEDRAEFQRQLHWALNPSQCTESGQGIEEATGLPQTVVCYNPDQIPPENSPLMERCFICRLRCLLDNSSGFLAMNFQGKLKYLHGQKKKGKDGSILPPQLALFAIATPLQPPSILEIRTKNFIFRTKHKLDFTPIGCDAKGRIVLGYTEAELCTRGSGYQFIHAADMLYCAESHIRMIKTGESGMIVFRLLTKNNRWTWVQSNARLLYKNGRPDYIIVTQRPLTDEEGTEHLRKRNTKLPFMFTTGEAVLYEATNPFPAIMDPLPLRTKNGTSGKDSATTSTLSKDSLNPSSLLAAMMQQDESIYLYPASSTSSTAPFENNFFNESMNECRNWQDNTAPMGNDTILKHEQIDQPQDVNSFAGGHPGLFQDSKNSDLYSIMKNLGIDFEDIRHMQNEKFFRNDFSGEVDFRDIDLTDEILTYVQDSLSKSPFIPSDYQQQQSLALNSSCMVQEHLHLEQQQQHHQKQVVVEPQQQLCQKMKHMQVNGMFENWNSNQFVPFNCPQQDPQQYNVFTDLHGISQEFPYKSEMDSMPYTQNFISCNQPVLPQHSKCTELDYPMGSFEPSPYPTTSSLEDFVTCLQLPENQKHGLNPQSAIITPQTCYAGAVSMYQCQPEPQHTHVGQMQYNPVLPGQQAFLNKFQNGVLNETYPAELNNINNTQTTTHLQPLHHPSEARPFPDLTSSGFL
HSF1 activator – increases HSF-1 driven luciferase reporter signal; NIH3T3-HGL HSF-1 luciferase reporter, MG132, 8 h; 100% = twice DMSO control signal; activation, % at 9 µM; 1.7% of 300,000 active; AID 504408;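 active = mean replicate activation of at least 50% with a set share of replicates each reaching 50%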;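 note: 0% = median of the neutral control wells and 100% = twice that signal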
HSF1 inhib – HSF1 inhibition | NIH3T3-HGL HSE-luciferase, MG132-induced, luminescence 8 h; active compounds read low | activity change, negative = inhibition, % at 7.5 µM (by protocol) | 0.77% of 300,000 active;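 active = more than half of replicate wells show activity change below -50%, luminescence cut by over half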;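 note: luciferase reports HSF-1 transcriptional activity via heat shock element; 0% = median of DMSO wells and -100% = zero luminescence signal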
FXN GAA850 act – increases GAA850 frataxin promoter reporter activity | HEK293 lucGAA850 FXN promoter luciferase reporter, 24 h; percent of 10 µM SAHA response | activation, % at 6 µM | 0.56% of 360,000 active | AID 540364;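 active = activation above the average of all compounds screened plus 3 SD, cutoff fixed separately per campaign, cut at about 7.5% in these data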;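 note: 0% = DMSO wells and 100% = 10 µM SAHA wells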
Numbers without * were called inactive; · = no result shown.

SMILES	AHR act	HSF1 activator	HSF1 inhib	FXN GAA850 act
O=[N+]([O-])c1cccc(/C=C/c2nc(C=Nc3ccc4ccccc4c3)c(O)o2)c1	0	·	·	1
Cn1nc(C(F)(F)F)c(C(=O)Nc2ccc(F)cc2F)c1Sc1cccc(Cl)c1	2	28	16	-1
CCOC(=O)c1snc(C(=O)NC2CCCCC2)c1N	2	61*	32	5
CCC(C)n1c(SC(C)C#N)nc2ccccc2c1=O (centres undefined)	-2	-88	-85*	4
Cc1ccc(/C=C(\C#N)C(=O)Nc2ccccn2)o1	10	60*	37	3
O=C(N1CCOCC1)N1CCN(S(=O)(=O)c2ccccc2)C1	-4	-11	-9	3
CC(C)(C)C(=O)/C=C/c1ccc(Oc2ccccc2)cc1	·	-68	-59*	4
c1coc(-c2nnc(SCc3nc4ccccc4[nH]3)o2)c1	49*	-34	-27	-2
COc1ccc(-n2c(N)cc(=O)nc2SCC(=O)N2CCN(c3ccccc3)CC2)cc1	1	7	-5	-3
CN1CCN(C(=S)c2ccc(-c3cccc(Cl)c3Cl)o2)CC1	13	68*	49	7
N/C(=N\OS(=O)(=O)c1ccc(Cl)cc1)c1cccnc1	2	·	·	1
CC(C)[C@H](NC(=O)Nc1ccc2c(c1)OCCO2)C(=O)O	1	-1	-5	0
COc1ccc(F)cc1C(=O)C1CCCN(Cc2cccn2-c2ccccn2)C1 (centres undefined)	40	-71	-64*	-2
CCOc1ccc(NC(=O)C(CC(=O)O)Cc2ccc(Br)cc2)cc1 (centres undefined)	0	-1	-10	2
N/C(=N\OC(=O)c1cc([N+](=O)[O-])ccc1Cl)c1ccccn1	21	14	7	-1
Cc1ccc2c(cnn2C(=O)CCCC(=O)NCc2cccc(F)c2)c1	3	-20	-5	0
CC(=O)Nc1ccc(NC(=O)c2cc(=O)c3ccccc3o2)cc1	0	-5	-7	0
Cc1cc(C)n(CC(=O)N2CCCC(N3CCN(c4ccc(F)cc4)CC3)C2)n1 (centres undefined)	1	12	-5	3
CCOC(=O)c1csc(COc2ccccc2Cl)n1	-4	23	15	-1
O=C(Nc1ccc(F)cc1)c1cccc(C(=O)Nc2ccc(F)cc2)c1	51*	-8	6	-1
COCc1nnc(NC(=O)COc2ccc3c(c2)OCO3)s1	10	22	5	-1
Clc1ncnc2scc(C3COc4ccccc4O3)c12 (centres undefined)	0	58*	21	3
CSc1ccc(N=Nc2c(C)[nH]n(C)c2=O)cc1	75*	16	20	3
Cc1ccc(CNC(=O)c2cn(C3CCCCC3)c(=O)c3c2c2ccccc2n3C)o1	13	79*	55	1
Cc1ccc(S(=O)(=O)N/N=C/c2c(C)nn(-c3ccccc3)c2C)cc1	6	-65	-54*	0
SMILES	AHR act	HSF1 activator	HSF1 inhib	FXN GAA850 act
COc1ccc(NC(=S)N2CCC(c3ccccc3)C2)cc1 (centres undefined)	6	48	27	6
Cc1cc(C)nc(SCc2nc3ccccc3n2C)n1	30	12	10	2
COc1cc2c(cc1OC)-c1cc(Nc3ccc(C)cc3)nc(=O)n1CC2	25	3	-6	6
Cc1nc(CCNC(=O)Cc2ccccc2)cs1	3	9	-4	-1
O=C(Nc1ccc2c(c1)CCCN2C(=O)c1ccco1)c1cc([N+](=O)[O-])ccc1Cl	15	74*	65	-8
CCOc1ccc(CNCc2ccc(C(=O)O)cc2)cc1OC	2	-28	-14	-1
COc1ccc(N(CC(=O)Nc2ccc(C)c(C)c2)C2=NC3CS(=O)(=O)CC3S2)cc1 (centres undefined)	-1	10	0	0
CCNS(=O)(=O)c1ccc(CCC(=O)Nc2ccc(C(=O)OC)cc2)cc1	-2	-20	-3	1
CC(=C\c1ccccc1)/C=C1/SC(=S)N(CCC(=O)Nc2ccccn2)C1=O	-2	-93	-91*	·
Cc1cccc(/C=N/NC(=O)CN2CCCCCCC2)c1	8	-82	-76*	1
COc1cc(NC(=O)C2CCN(S(=O)(=O)c3cnc[nH]3)CC2)cc(OC)c1OC	0	-7	-12	1
Cc1cc(NC(=O)c2ccccc2)sc1C	-7	60*	31	4
CC(C)c1ccc(N(CC(=O)NCCCN2CCOCC2)S(=O)(=O)c2ccccc2)cc1	·	·	·	1
Cc1ccc(Oc2ccc(OCC(=O)NC3CCS(=O)(=O)C3)cc2)cc1 (centres undefined)	3	53*	37	-1
Cc1ccc(-c2csc3nc(C)n(N)c(=O)c23)o1	55*	37	21	4
COc1ccc(N(C(=O)CCl)C(C(=O)NCCc2ccccc2)c2cccs2)cc1 (centres undefined)	-2	-94	-93*	-12
O=C(CCS(=O)(=O)c1ccccc1)Nc1ccc(-c2nc3ccccc3s2)cc1	7	58*	14	1
COc1cc(N/N=C/c2ccc(N(C)C)cc2)ncn1	79*	21	-10	2
O=C(Nc1nc(-c2nc3ccccc3s2)cs1)c1ccc(S(=O)(=O)N2CCOCC2)cc1	-3	18	16	1
COC(=O)c1ccccc1NC1=C/C(=N\S(=O)(=O)c2ccc(C(=O)O)cc2)c2ccccc2C1=O	62*	-4	-1	3
CC(=O)c1c(-c2ccc(Cl)cc2Cl)noc1C	-1	-64	-57*	1
COCCn1c(C)cc(C(=O)CSc2ccc3ccccc3n2)c1C	19	29	26	0
Cc1csc2ncc(C(=O)Nc3cccc(C(F)(F)F)c3)c(=O)n12	23	7	0	0
CCOC(=O)C1CCCN(C(=O)c2cc3cc(F)ccc3[nH]2)C1 (centres undefined)	50*	0	1	0
COc1ccc(Nc2nc(OC)nc(N3CCOCC3)n2)cc1	51*	-6	0	3
SMILES	AHR act	HSF1 activator	HSF1 inhib	FXN GAA850 act
COc1cccc(-n2c(SCC(=O)NCC3CCCO3)nc3c(c2=O)SCC3)c1 (centres undefined)	3	-78	-72*	0
CCCCS(=O)(=O)/C=C\C=C/S(=O)(=O)CCCC	-1	-84	-83*	-15
COCCNC(=O)c1ccc(N2CC3CC(C2)c2cccc(=O)n2C3)c(NC(=O)c2cc(OC)cc(OC)c2)c1 (centres undefined)	-1	6	6	1
Cc1ccc(NC(=O)C2CCN(S(=O)(=O)c3c(C)n[nH]c3C)CC2)c(C)c1	3	8	4	1
CCc1ccc(C(=O)Nc2nc3ccccc3[nH]2)cc1	51*	-18	-23	-11
Fc1ccc(N=C2NN=C(c3cc(F)ccc3F)CS2)cc1	12	·	·	2
COC(=O)c1cc(OC)c(OC)cc1NC(=S)N1CCOCC1	·	13	-3	1
CCOC(=O)C1=C(C)NC(C)=C(C(=O)OCC)C1c1cccc(C)n1	-5	-12	-1	0
